# Experimental data taken from the supplement of paper PMC10338343.
# ± gives the standard deviation.
# Tested on: EfPiwi piRISC loaded with L1MC piRNA (26 nt)
# Experiment: pre-steady-state target cleavage rate (min^-1); auxiliary factor: 500 nM Ephydatia muelleri Gtsf1; guide: L1MC piRNA 5'p-UAACUAAAUACUAUGCAAGCUGUAGG; MIWI and MILI are mouse PIWI proteins and EfPiwi is from a freshwater sponge; tags in brackets are library labels; higher = faster piRNA-guided slicing of the target
# Outline: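 Active affinity-purified piRISC carrying one synthetic guide (1 nM) was mixed with a transcribed, DNA-blocked target RNA library […] in HEPES–potassium acetate buffer at 33 °C for 0–8 or 0–960 min, with or without 500 nM GTSF1 partner protein. Uncleaved targets were then sequenced and normalised to depth and to weakly complementary targets. Three trials were pooled, and k3 was capped at 0.0001 min^-1. A burst-and-steady-state fit was applied to obtain the pre-steady-state cleavage rate.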
row,Sequence,pre-steady-state target cleavage rate
1,UCCUCCUACAGCUUGCAUAGUAGUUUAGUUA,0.0131 ± 0.0052
2,UCCUGGAACAGCCUGCAUAGUAUUUAGUUA,0.0144 ± 0.0045
3,UCCUGGAUCAGGUUGCAAAGUAUUUAGUUA,0.0172 ± 0.0054
4,UCCUGCUAGACCUUGCAUAGUAUUUAGUUA,0.00526 ± 0.0023
5,UCCUGGUAGAGCUUGCAUAGUAUAUAGUUA,0.0131 ± 0.0051
6,UCCUGGAUGAGCUUGCAUAGUAUUUAGUAA,0.00367 ± 0.0022
7,UCCUGCAUGAGCUUGCAUAGUAUUUAGUAA,0.0061 ± 0.0025
8,UCCUCCUACAGCUUGCAUCGUAUUUAGUUA,0.0492 ± 0.014
9,UCCUGGAUCAGCUUCAUAGUAUUUAGUUA,0.00789 ± 0.0033
10,UCCUGGAUGACGUUGCAUAGUAUUUAGUUA,0.00512 ± 0.0026
11,UCCUGGAUCACGCUUGCAUAGUAUUUAGUUA,0.223 ± 0.05
12,UCCUGGAUCAGCUUGCAUAGUAUUUAGAUA,0.00499 ± 0.0022
13,UCCUGGAACAGCUUGCAUAGUAUUUAGUAA,0.00976 ± 0.0038
14,UCCUGGAUCAGCUUGCAAAGUUUUUAGUUA,0.00491 ± 0.0036
15,UCCUGGUUCAGCUUGCAUAGUAAUUAGUUA,0.0107 ± 0.0037
16,UCCUCCUACAGCUUGCAUAGUAUUUAGUAA,0.0113 ± 0.005
17,UCCUGCUACAGCUUCGAUAGUAUUUAGUUA,0.00756 ± 0.0026
18,UCCUGGAACAGCUUGCAUGGUAUUUAGUUA,0.0141 ± 0.0045
19,UCCUCCUACAGCUUGCAUAGUAUUUAGAUA,0.00505 ± 0.0025
20,UCCUGGAACAGCUUGCAUGUAUUUAGUUA,0.00314 ± 0.0027

row,Sequence,pre-steady-state target cleavage rate
1,UCCUGGAACAUGCUUGCAUAGUAUUUAGUUA,0.0178 ± 0.0057
2,UCCUGGAUCAGGUAGCAUAGUAUUUAGUUA,0.00369 ± 0.0035
3,UCCUGGAACAGACUUGCAUAGUAUUUAGUUA,0.0135 ± 0.0042
4,UCCUGGAUGUCCUUGCACAGUAUUUAGUUA,0.00454 ± 0.0024
5,UCCUGGAUCAGCUUACAUAGUAUUUAGUUA,0.175 ± 0.039
6,UCCUGCUACAGCUAGCAUAGUAUAUAGUUA,0.00485 ± 0.0017
7,UCCUGCUUCAGCUUGCAAAGUAUUUAGUUA,0.0683 ± 0.018
8,UCCUGCUACAGGAUGCAUAGUAUUUAGUAA,0.00317 ± 0.0021
9,UCCUCGUACAGCUAGCAUAGUAUUUAGUUA,0.0402 ± 0.01
10,UCCUGGUACAGCUUGCAUUGUAUUUAGUUA,0.00513 ± 0.002
11,UCCUGCUACAGCUGGCAUAGUAUUUAGUUA,0.00937 ± 0.0024
12,UCCUGGAUGAGCUUGCAUAGUAAUUAGUUA,0.0154 ± 0.0044
13,UCCUGGAUGAGCUUGCUUAGUAUUUAGUUA,0.00629 ± 0.0027
14,UCCUCCUACAGCUAGCAUAGUAUUUAGUUA,0.0119 ± 0.0038
15,UCCUGGAUGAGGUUGCAUAGUAAUUAGUUA,0.00522 ± 0.003
16,UCCUGCUACAGCUUGCAUAGUAUUUAUUUA,0.0055 ± 0.0037
17,UCCUGUUACAGCUUGCAUAGUAUUUAGUUA,0.231 ± 0.07
18,UCCUGGAUCAGCUUCGAUAGUAUUUAGUUA,0.00503 ± 0.0041
19,UCCUGGAACCAGCUUGCAUAGUAUUUAGUUA,0.0336 ± 0.0098
20,UCCUGCUACUGCUUGCAUACUAUUUAGUUA,0.00669 ± 0.0028
